In PubChem BioAssay AID1626 (SRMLSC, 2009):
The campaign covered roughly 220,000 compounds. About 2,000 (0.91%) were called active. About 2% were inconclusive and are not listed. The list is a sample of the results. Measured potencies and affinities stand elsewhere. A number with no mark means an inactive call. Cut-off read from the data, not from the text of the source: inconclusive = inhibition above about 80% without an active follow-up result; inactive = below that; test concentration not stated here.

experiment: M. tuberculosis H37Rv growth inhibitors, H37Rv strain (AID 1626); settings: stronger effect = higher value, concentration not given here;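 note: bacteria incubated seven days before Alamar blue readout; 0% = bacteria only wells and 100% = bacteria with antibiotic wells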

| Compound | inhibition [%] |
| --- | --- |
| O=C(/C=C/NNC(=O)c1ccc(Cl)cc1)c1ccccc1 | 2.77 |
| O=C(/C=C/Sc1ncn[nH]1)c1ccc(Cl)cc1 | 6.21 |
| CCC(=O)NCCCc1nc(-c2ccccc2)no1 | -4.65 |
| COc1ccccc1N1CCN(C(=O)Cn2nc3n(C)c4ccccc4n3c(=O)c2=O)CC1 | 0.2 |
| COc1ccccc1NCC(=O)n1nc(C)cc1C | -3.99 |
| Cc1occc1-c1nnc(SCC(=O)Nc2ccccn2)o1 | 10 |
| O=C(CSc1nc2ccccc2o1)Nc1ccccc1 | -0.33 |
| O=C(CSc1nc2ccccc2o1)c1ccccc1 | 9.75 |
| CCS(=O)(=O)c1ccc2oc(SCC(=O)NCCc3ccccc3)nc2c1 | 3.18 |
| Cc1ccc(-c2csc(NC(=O)CSc3nc4ccccc4o3)n2)cc1 | 65.3 |
| Cc1occc1-c1nnc(SCC(=O)NCCc2ccccc2)n1Cc1ccccc1 | -7.81 |
| O=C(CSc1nc2ccccc2o1)Nc1nncs1 | 2.93 |
| COc1ccc(CCNC(=O)CSc2nc3ccccc3o2)cc1 | 96.4 |
| Cc1ccc(NC(=S)Nc2cc(C)on2)cc1 | 4.76 |
| COc1ccc(NC(=O)C2CCCN(S(=O)(=O)c3cccc4nonc34)C2)cc1OC (centres undefined) | 0.88 |
| CCOC(=O)c1c(-c2ccc(C)s2)csc1N | 3.65 |
| Cc1nc2c(C#N)cnn2c2c1CCNN2C | -8.46 |
| COc1ccccc1-c1cc(C(=O)N2CCN(c3ccc(F)cc3)CC2)no1 | 4.4 |
| Cc1cccc(NC(=O)NNS(=O)(=O)c2ccc(F)cc2)c1 | 7.42 |
| O=C(CN1CCN(C(=O)c2ccco2)CC1)N1CCc2[nH]c3ccccc3c2C1 | 7.26 |
| COc1ccc(C2CC(=O)C3=C(C2)Nc2ncnn2C3c2ccccc2)cc1 (centres undefined) | -8.64 |
| Cc1nnc(NC(=O)CSc2nc3ccccc3o2)s1 | -1.02 |
| O=C(CSc1nc2ccccc2o1)Nc1nc2ccccc2s1 | -3.19 |
| Cc1ccccc1Cn1nnc(-c2ccc(C(=O)O)cc2)n1 | -5.85 |
| Nc1nc(-c2ccc3c(c2)OCCO3)cs1 | 78.2 |
| N#Cc1cncc(-c2ccc3c(c2)OCCOCCOCCOCCOCCO3)n1 | 5.9 |

| Compound | inhibition [%] |
| --- | --- |
| Cc1ccc(-n2ncc3c2ncn2c(C)nnc32)cc1C | 14.5 |
| CC(C)(C)C(=O)Nc1ccc(-c2csnn2)cc1 | -0.28 |
| NC(=O)c1ccc(-c2csnn2)cc1 | 0.58 |
| Cc1ccc(NC(=O)C(C)OC(=O)c2ccc(NS(=O)(=O)c3ccc(F)c(F)c3)cc2)cc1 (centres undefined) | -2.38 |
| Cc1nc2c(c(=O)n1CCC(C)C)c1nc3ccccc3nc1n2CC1CCCO1 (centres undefined) | 2.15 |
| CC1CCN(S(=O)(=O)c2cccc(-c3cn4cc(Cl)ccc4n3)c2)CC1 | -1.37 |
| O=C(O)CCN1C(=O)C2C3c4ccccc4C(c4ccccc43)[C@@H]2C1=O (some centres undefined) | -2.72 |
| CC(=O)Nc1ccc(NC2=Nc3ccccc3N3C2=Nc2c(c(C)nn2-c2ccccc2)C3c2ccccc2)cc1 (centres undefined) | 75.1 |
| Cc1ccccc1-n1nc(C)c2c1N=C1C(Cl)=CC(Cl)=CN1C2c1ccc(C(=O)O)cc1 (centres undefined) | -4.15 |
| CCCc1nnc(NC(=O)OCC)s1 | 4.01 |
| CC(NC(=O)C1CC1)C(c1cccs1)N1CCOCC1 (centres undefined) | 4.47 |
| O=C(CSc1nnc(Cc2ccccc2)o1)c1ccc(F)cc1 | 6.24 |
| Cn1c(NC(=O)/C=C/c2ccco2)cc(=O)n(C)c1=O | -0.44 |
| COc1ccc(NC(=O)c2sc3nc(Cc4ccccc4)cc(C(F)(F)F)c3c2N)cc1OC | 7.82 |
| Nc1c(C(=O)NC23CC4CC(CC(C4)C2)C3)sc2nc3c(c(C(F)(F)F)c12)CCC3 | -10.2 |
| CCNC(=S)Nc1sc2c(c1C#N)CCC(C)C2 (centres undefined) | 9.49 |
| Cc1ccc(N2CN=C3SCC(=O)N3C2)cc1C | 73.8 |
| Cc1cc(C)cc(N2CN=C3SCC(=O)N3C2)c1 | 4.22 |
| CN(C)c1ccc(N2CN=C3SCC(=O)N3C2)cc1 | -6.22 |
| O=C1CSC2=NCN(c3ccccc3)CN12 | 5.48 |
| O=C1CN(C(=S)Nc2ccc(OC(F)F)cc2)CCN1 | 5.94 |
| CCOc1cc(C=O)cc(Br)c1OCC(N)=O | -0.11 |
| COc1ccc(/C(O)=C2/C(=O)C(=O)N(CCN3CCOCC3)C2c2cccnc2)cc1OC (centres undefined) | -6.27 |
| Cc1nc(CS(=O)c2ccc(Cl)cc2)cc(N2CCOCC2)n1 (centres undefined) | 5 |
| COCc1cc(Sc2ccc(Cl)cc2)nc(C)n1 | 18.1 |
| Cc1ccc2nsnc2c1S(=O)(=O)N1CCCC1 | -7.86 |

| Compound | inhibition [%] |
| --- | --- |
| CCOC(=O)Cc1csc(NC(=O)c2c(O)c3c(n(CC(C)C)c2=O)CCCC3)n1 | 71.9 |
| CCCCCCCCn1c(=O)c(C(=O)OCC)c(O)c2ccccc21 | 7.93 |
| CC(C)CCn1c(=O)c(C(=O)Nc2ccccc2S(N)(=O)=O)c(O)c2ccccc21 | -11.9 |
| CCCCCn1c(=O)c(C(=O)OCC)c(O)c2ccccc21 | -3.26 |
| O=c1cc(CN2CCCCC2)nc(C2CC2)[nH]1 | 3.51 |
| Cc1ccc(C(=O)Nc2nccc(-c3cccs3)n2)cc1 | -6.72 |
| Oc1ccc(-c2nccc(-c3cccs3)n2)cc1 | -3.17 |
| Cc1ccc(C(C)C)c(OCC(O)CN2CCN(CCO)CC2)c1 (centres undefined) | 2.52 |
| CN(C)/C=N/c1c(C#N)cnn1C | -9.88 |
| O=C(O)c1ccc(CN2C(=O)c3ccccc3S2(=O)=O)cc1 | -3.5 |
| N#CC(c1ccccc1)c1ccc2c(C(F)(F)F)cc(C(F)(F)F)nc2n1 (centres undefined) | -11.8 |
| Cc1ccc(C(C#N)c2ccc3c(C(F)(F)F)cc(C(F)(F)F)nc3n2)cc1 (centres undefined) | 12 |
| Cc1ccc2nc(-c3cc(N)cc(N)c3)oc2c1 | 56.3 |
| Nc1cccc(-c2nc3cc(S(=O)(=O)c4ccc5oc(-c6cccc(N)c6)nc5c4)ccc3o2)c1 | -1.41 |
| Cc1ccc(-c2nc3cc(N)ccc3o2)c(C)c1 | 8.94 |
| CCc1ccc2oc(-c3cc(N)ccc3Cl)nc2c1 | 1.18 |
| Cc1ccc(C)c(-c2nc3cc(N)ccc3o2)c1 | 77.1 |
| CCc1ccc2oc(-c3cccc(N)c3)nc2c1 | 5.28 |
| Nc1ccc2oc(-c3cccc4ccccc34)nc2c1 | 4.7 |
| Cc1ccc2nc(-c3cccnc3)oc2c1 | -9.72 |
| CC(C)CNS(=O)(=O)c1ccc(CCC(=O)Nc2cc(Cl)ccc2Oc2ccccc2)cc1 | 9.05 |
| CC(=O)Nc1cccc(Cn2cccn2)c1 | -6.83 |
| Cc1ccc(C)c(S(=O)(=O)NC(Cc2c[nH]c3ccccc23)C(=O)O)c1 (centres undefined) | -3.14 |
| Cc1ccc(N(C(=O)c2ccncc2)C2C=CS(=O)(=O)C2)cc1 (centres undefined) | -9.29 |
| CCCCCCc1cc2cc(C(N)=O)c(=N)oc2cc1O | -2.17 |
| CCCCCCc1cc2cc(C(=O)NCc3ccccc3)c(=N)oc2cc1O | -13.1 |

| Compound | inhibition [%] |
| --- | --- |
| O=C1N=C(N2CCN(c3cccc4ccccc34)CC2)S/C1=C/c1cccs1 | 85.6 |
| O=C1N=C(N2CCN(c3ccccc3)CC2)S/C1=C/c1cccs1 | 50.8 |
| CCOc1ccc(NC(=O)NCCN2C(C)CCCC2C)cc1 (centres undefined) | -2.64 |
| N#Cc1c(NC(=O)CSCC(=O)O)sc2c1CCCC2 | -15.3 |
| Cc1c(C(=O)Nc2ccncc2)oc2ccccc12 | -1.93 |
| O=C(Nc1nc2ccccc2[nH]1)c1ccccc1 | 19.3 |
| COc1ccc2oc(C(=O)Nc3nc4ccccc4[nH]3)c(C)c2c1 | 51.1 |
| C/C(=N\Nc1nc2ccccc2[nH]1)c1cc2ccccc2o1 | 56.4 |
| O=C(/C=C\c1ccc2c(c1)OCO2)Nc1nnc(SCC(=O)OCc2ccccc2)s1 | 20.4 |
| CCOc1ccc(OCC)c(S(=O)(=O)NC2CC(C)(C)NC(C)(C)C2)c1 | -3.13 |
| COc1cccc(CNC(=O)Cn2nc(-c3ccc(Cl)cc3)ccc2=O)c1 | 4.51 |
| CCOC(=O)C(C)Sc1nc(=O)n2cc(C)ccc2n1 (centres undefined) | 3.92 |
| Cc1ccc([N+](=O)[O-])cc1NCC(=O)NN | -8.54 |
| c1ccc2c(SCc3cn4ccccc4n3)nncc2c1 | -2.83 |
| N=C(N)SCc1nc2ccccn2c1Br | -11.2 |
| CC(C)c1ccc2c(c1)C(c1cccs1)=NNC(c1ccncc1)=N2 | 0.38 |
| COc1ccc(-c2nnc3ccc(SC(C(C)=O)C(C)=O)nn23)cc1OC | 2.29 |
| COc1ccc(NC(C)=O)cc1C#N | 0.78 |
| O=C1OC2(CCCCC2)OC(=O)C1=CNc1ccc2c(c1)OCO2 | 55.9 |
| NS(=O)(=O)c1ccc(NC=C2C(=O)OC3(CCCCC3)OC2=O)cc1 | 4.66 |
| COCCCNC(=O)Cn1cc(C(C)=O)c2ccccc21 | -10.3 |
| CC1CCCC(NC(=O)COC(=O)[C@@H](NC(=O)c2ccco2)C(C)C)C1C (some centres undefined) | -2.77 |
| CCc1cc2cc(C(=O)Nc3ccccc3F)sc2s1 | 0.32 |
| Cc1ccc(NC(=O)c2cccs2)cc1 | -1.3 |
| CC(C)(C)c1ccc(C(=O)Nc2ccc(F)cc2)s1 | 12.9 |
| CCc1cc2cc(C(=O)N3CCN(c4ccccc4)CC3)sc2s1 | 2.92 |
